Laboratory results from PubChem BioAssay (NCI).
The panel holds about 79,000 compounds, 15% with a hit somewhere; the sample as a whole holds those more often. Activity calls are given as the source filed them. Cut-off read from the data, not from the text of the source: active = growth inhibition above about 70%; inactive = the rest.

Assays:
[1] = NCI Yeast Anticancer Drug Screen. Data for the rad52 strain (AID 147);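 note: 0% = growth of vehicle-treated control cultures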; settings: S. cerevisiae rad52 mutant growth inhibition, active compounds read high
In short: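 Read-out: growth inhibition versus vehicle-treated controls. Cells were a DNA repair-deficient yeast strain treated with compounds.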

[2] = NCI Yeast Anticancer Drug Screen. Data for the wt1 strain (AID 149);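 note: 0% = growth of vehicle-treated wt1 cultures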; settings: S. cerevisiae wt1 strain (SPY 50644) growth inhibition, active compounds read high
In short: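 wt1 yeast, compound-treated; % growth inhibition vs vehicle control.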

[3] = NCI Yeast Anticancer Drug Screen. Data for the rad50EPP+ strain (AID 151);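 note: 0% = growth of vehicle-treated control cultures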; settings: S. cerevisiae rad50 mutant strain, active compounds read high
In short: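 Growth inhibition read against vehicle controls in rad50EPP+ yeast, a strain altered in DNA damage repair, after compound exposure.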

[4] = NCI Yeast Anticancer Drug Screen. Data for the mgt1 strain (AID 153); settings: S. cerevisiae mgt1 mutant growth inhibition, active compounds read high
In short: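 mgt1 yeast grown with test compound; read-out is growth inhibition versus vehicle-treated cultures.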

[5] = NCI Yeast Anticancer Drug Screen. Data for the rad50 strain (AID 155);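 note: 0% = growth of vehicle-only cultures of the same strain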; settings: S. cerevisiae rad50 strain growth inhibition, active compounds read high
In short: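 Genetically altered yeast (DNA repair pathway); compound treatment; growth inhibition vs vehicle ctrl.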

[6] = NCI Yeast Anticancer Drug Screen. Data for the rad14 strain (AID 159);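 note: 0% = growth of vehicle-treated control cultures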; settings: S. cerevisiae rad14 strain growth inhibition, active compounds read high
In short: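 Test compounds were applied to a repair-deficient yeast strain. Its growth was then compared with that of cultures given vehicle alone, and inhibition was expressed relative to those controls.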

[7] = NCI Yeast Anticancer Drug Screen. Data for the CLN2oe strain (AID 163);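 note: 0% = growth of vehicle-only control cultures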; settings: S. cerevisiae CLN2oe strain, active compounds read high
In short: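 Read-out: yeast growth inhibition, expressed relative to vehicle-only controls. The strain bears an engineered cell-cycle alteration.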

[8] = NCI Yeast Anticancer Drug Screen. Data for the cln2 rad14 strain (AID 165);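 note: 0% = growth equal to vehicle treated cultures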; settings: S. cerevisiae cln2 rad14 strain, active compounds read high
In short: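 cln2 rad14 yeast strain; compound exposure; growth inhibition read vs vehicle controls.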

[9] = NCI Yeast Anticancer Drug Screen. Data for the bub3 strain (AID 167); settings: S. cerevisiae bub3 mutant strain, active compounds read high
In short: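 Yeast carrying a defined mutation is treated with each compound, and growth is compared with that of vehicle-exposed cells to give inhibition.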

[10] = NCI Yeast Anticancer Drug Screen. Data for the wt2 strain (AID 169);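 note: 0% = growth of vehicle-treated yeast cultures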; settings: S. cerevisiae wt2 strain growth inhibition, active compounds read high
In short: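 Read-out: growth inhibition versus vehicle-treated control cultures after compound exposure of the yeast strain.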

[11] = NCI Yeast Anticancer Drug Screen. Data for the mlh1 strain (AID 171);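 note: 0% = growth of vehicle-treated control cultures of the same strain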; settings: S. cerevisiae mlh1 strain growth inhibition, active compounds read high
In short: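 Read-out: growth inhibition versus vehicle controls. Strain: engineered yeast with a defined DNA repair or cell cycle defect, compound-treated.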

[12] = NCI Yeast Anticancer Drug Screen. Data for the sgs1 strain (AID 173);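 note: 0% = growth of vehicle-only control cultures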; settings: S. cerevisiae sgs1 mutant, active compounds read high
In short: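 Read-out: yeast growth inhibition relative to vehicle controls, following compound exposure of a strain with a defined DNA repair/cell cycle alteration.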

[13] = NCI Yeast Anticancer Drug Screen. Data for the mlh1 rad18 strain (AID 175); settings: S. cerevisiae mlh1 rad18 strain growth inhibition, active compounds read high
In short: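 Yeast w/ defined DNA-repair lesions; compound exposure; growth vs vehicle controls → % inhibition.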

[14] = NCI Yeast Anticancer Drug Screen. Data for the rad18 strain (AID 177); settings: S. cerevisiae rad18 mutant growth inhibition, active compounds read high
In short: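 Readout: growth inhibition vs vehicle controls. Cells: genetically altered yeast strain, DNA repair defect.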

[15] = NCI Yeast Anticancer Drug Screen. Data for the mec2-1 strain (AID 157); settings: S. cerevisiae mec2-1 strain, active compounds read high
In short: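 Yeast mec2-1 mutant treated with compound. Readout: growth inhibition vs vehicle controls.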

[16] = NCI Yeast Anticancer Drug Screen. Data for the sgs1 mgt1 strain (AID 161);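 note: 0% = growth of cultures given vehicle only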; settings: S. cerevisiae sgs1 mgt1 strain, active compounds read high
In short: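 Mutant yeast exposed to compound; growth scored against vehicle-only wells.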

[17] = at 5.0 µM (retest, dose inferred, filed as 0.5)
[18] = at 50.0 µM (retest, dose inferred, filed as 5.0)

Measured: growth inhibition

COc1ccc2c(c1)CCCC(Br)C2=O (stereo not given)
inactive: [1]; at 1.2 µM 12% | [1]; at 3.7 µM 17% | [1]; at 11.0 µM 27% | [1]; at 33.0 µM 64% | [2]; at 1.2 µM 14% | [2]; at 3.7 µM 0% | [2]; at 11.0 µM 17% | [2]; at 33.0 µM 51% | [3]; at 1.2 µM 5% | [3]; at 3.7 µM 28% | [3]; at 11.0 µM 30% | [3]; at 33.0 µM 67% | [4]; at 1.2 µM 26% | [4]; at 3.7 µM 23% | [4]; at 11.0 µM 36% | [5]; at 1.2 µM 30% | [5]; at 3.7 µM 28% | [5]; [17] 11% | [5]; at 11.0 µM 31% | [5]; [18] 48% | [5]; at 50.0 µM 37.4% | [6]; at 1.2 µM 3% | [6]; at 3.7 µM 2% | [6]; at 11.0 µM 14% | [6]; at 33.0 µM 64% | [7]; at 1.2 µM 1% | [7]; at 3.7 µM 11% | [7]; at 11.0 µM -9% | [7]; at 33.0 µM 45% | [8]; [17] 39% | [8]; [18] 59% | [8]; at 50.0 µM 34.3% | [9]; at 1.2 µM -7% | [9]; at 3.7 µM -10% | [9]; [17] -12% | [9]; at 11.0 µM -4% | [9]; at 33.0 µM 50% | [10]; at 1.2 µM -41% | [10]; at 3.7 µM -53% | [10]; at 11.0 µM -22% | [10]; at 33.0 µM 60% | [11]; at 1.2 µM 26% | [11]; at 3.7 µM 23% | [11]; at 11.0 µM 36% | [12]; at 1.2 µM 34% | [12]; at 3.7 µM 43% | [12]; at 11.0 µM 35% | [13]; [17] 6% | [14]; at 1.2 µM 32% | [14]; at 3.7 µM 45% | [14]; at 11.0 µM 54%
active: [1]; at 100.0 µM 98% | [2]; at 100.0 µM 98% | [3]; at 100.0 µM 97% | [4]; at 33.0 µM 78% | [4]; at 100.0 µM 98% | [5]; at 33.0 µM 70% | [5]; at 100.0 µM 98% | [6]; at 100.0 µM 98% | [7]; at 100.0 µM 96% | [9]; [18] 97% | [9]; at 50.0 µM 90.1% | [9]; at 100.0 µM 97% | [10]; at 100.0 µM 98% | [11]; at 33.0 µM 78% | [11]; at 100.0 µM 98% | [12]; at 33.0 µM 74% | [12]; at 100.0 µM 99% | [13]; [18] 73% | [13]; at 50.0 µM 92.4% | [14]; at 33.0 µM 87% | [14]; at 100.0 µM 99%

NCCCSc1ccccc1
inactive: [1]; at 1.2 µM -2% | [1]; at 3.7 µM -2% | [1]; at 11.0 µM -4% | [1]; at 33.0 µM -4% | [1]; at 100.0 µM -2% | [2]; at 1.2 µM -2% | [2]; at 3.7 µM -4% | [2]; at 11.0 µM -2% | [2]; at 33.0 µM -3% | [2]; at 100.0 µM -3% | [3]; at 1.2 µM -3% | [3]; at 3.7 µM -1% | [3]; at 11.0 µM -4% | [3]; at 33.0 µM -8% | [3]; at 100.0 µM -6% | [5]; at 1.2 µM -3% | [5]; at 3.7 µM -2% | [5]; [17] 2% | [5]; at 11.0 µM -2% | [5]; at 33.0 µM -3% | [5]; [18] -19% | [5]; at 50.0 µM -25.2% | [5]; at 100.0 µM -2% | [15]; at 1.2 µM -1% | [15]; at 3.7 µM 0% | [15]; [17] -8% | [15]; at 11.0 µM 1% | [15]; at 33.0 µM 0% | [15]; [18] -30% | [15]; at 50.0 µM 14.7% | [15]; at 100.0 µM 0% | [6]; at 1.2 µM -2% | [6]; at 3.7 µM -1% | [6]; at 11.0 µM -1% | [6]; at 33.0 µM -1% | [6]; at 100.0 µM -1% | [16]; [17] -11% | [16]; [18] -6% | [16]; at 50.0 µM -1.9% | [7]; at 1.2 µM -4% | [7]; at 3.7 µM -3% | [7]; at 11.0 µM 0% | [7]; at 33.0 µM -4% | [7]; at 100.0 µM -5% | [8]; [17] -3% | [8]; [18] 37% | [8]; at 50.0 µM 34.4% | [9]; at 1.2 µM -2% | [9]; at 3.7 µM -3% | [9]; [17] 8% | [9]; at 11.0 µM -1% | [9]; at 33.0 µM -1% | [9]; at 50.0 µM -0.3% | [9]; at 100.0 µM -4% | [10]; at 1.2 µM -2% | [10]; at 3.7 µM -2% | [10]; at 11.0 µM -2% | [10]; at 33.0 µM -2% | [10]; at 100.0 µM -1% | [11]; at 1.2 µM -2% | [11]; at 3.7 µM -4% | [11]; at 11.0 µM -2% | [11]; at 33.0 µM -4% | [11]; at 100.0 µM -2% | [12]; at 1.2 µM 0% | [12]; at 3.7 µM 1% | [12]; at 11.0 µM 2% | [12]; at 33.0 µM 0% | [12]; at 100.0 µM 1% | [13]; [17] -21% | [13]; [18] -15% | [13]; at 50.0 µM -4.65% | [14]; at 1.2 µM -1% | [14]; at 3.7 µM -1% | [14]; at 11.0 µM -8% | [14]; at 33.0 µM 1% | [14]; at 100.0 µM -1%
active: [9]; [18] 78%
